NS1 function inh: qHTS Assay for Inhibitors of Influenza NS1 Protein Function. Potency, µM (doses to about 46.1 µM), for the others: at the highest dose activity, positive = more growth. 270,000 tested, 0.4% active; calls by dose curve; also: potency is read from the fitted curve at half-maximal effect; actives are rising curves; nearly all actives have a fitted effect of over 50% in size
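Read-out: OD600 growth recovery of NS1-expressing budding yeast. Cells grown overnight at 30C in -URA glucose medium, washed, resuspended and diluted 1:100 in 2% galactose assay medium, pH 6.0. Same strain lacking NS1 served as positive control.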
Pf growth 96h: Primary qHTS for delayed death inhibitors of the malarial parasite plastid, 96 hour incubation; 320,000 tested, 6.9% active; P. falciparum luciferase reporter growth, 96 h; Potency, µM (highest dose often 28.7 µM), for the others: at the top dose activity change, negative = inhibition, actives largely listed as inhibitors; also: potency is read from the fitted curve at half-maximal effect; % is scaled to controls: 0 for no effect and ±100 for the full control effect
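Parasite growth measured via integrated firefly luciferase reporter in P. falciparum. Infected erythrocytes at 2% hematocrit, 0.05% parasitemia final were treated 96 hours at 37 C under 5% CO2, and luminescence was read.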
Cycloheximide cs: Cycloheximide Counterscreen for Small Molecule Inhibitors of Shiga Toxin | cell reporter, cycloheximide protein synthesis inhibition counterscreen | max response, % | 300,000 tested, 12% active | AID 2314, 2010; in the data active = max response mostly above about 13%, no sharp cut-off; inactive = mostly below about 14%; also: read at 38.3 µM for the half of the compounds with a filed dose; 0% is about no effect
Sm TGR inh: qHTS Assay for the Inhibitors of Schistosoma Mansoni Peroxiredoxins; Potency, µM (series often up to 114 µM), for inactives: at the highest dose activity change, negative = inhibition, actives largely listed as inhibitors; Schistosoma mansoni thioredoxin glutathione reductase (TGR), Q962Y6; 360,000 tested, 3% active; purified TGR, DTNB reduction, TNB absorbance 405 nm; also: potency is read from the fitted curve at half-maximal effect; % is scaled to controls: 0 for no effect and ±100 for the full control effect; nearly all actives have a fitted effect of over 60% in size
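Kinetic colorimetric format: TGR-catalysed, NADPH-driven DTNB reduction monitored via TNB absorbance. Enzyme dispensed at 20 nM; compound exposure 15 min at room temperature before reaction start.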
Shiga inhibitor: A qHTS for Small Molecule Inhibitors of Shiga Toxin. AID 2315, 2010. Vero cells, Shiga toxin protein synthesis inhibition reporter. 290,000 tested, 9.2% active. inhibition, % at 38.7 µM; in the data active = inhibition mostly above about 28%, no sharp cut-off; inactive = mostly below about 43%; also: 0% is about no effect
Pf growth 48h: Primary qHTS for delayed death inhibitors of the malarial parasite plastid, 48 hour incubation | P. falciparum luciferase growth in erythrocytes, 48 h | Potency, µM (highest dose often 28.7 µM), inactives show at the top dose activity change, negative = inhibition, usual class: inhibitors | 310,000 tested, 5.9% active; also: potency is read from the fitted curve at half-maximal effect; % is scaled to controls: 0 for no effect and ±100 for the full control effect
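Compounds are pin-transferred into medium, infected erythrocytes (2% hematocrit, 0.1% parasitemia final) are added, and plates sit one parasite generation at 37 C in 5% CO2. Detection reagent is then added and luminescence measured.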
Active calls of the source: *; u = inconclusive; x = no result given; [ ] = another dose, or the depositor's remark. An excerpt weighted towards active compounds, which were near 21% of everything screened. Unless noted, calls follow the shape of the dose curve; as a rule, active = well fitted curve in the direction sought with a large enough effect; inconclusive = small, poorly fitted or top-dose-only effect, or another doubt; inactive = no such curve, though single readings can be large; an effect the other way counts as inactive or inconclusive.

SMILES | NS1 function inh | Pf growth 96h | Cycloheximide cs | Sm TGR inh | Shiga inhibitor | Pf growth 48h
O=C(Nc1cccnc1Cl)c1ccc(Cl)c([N+](=O)[O-])c1 | 6% | u | 6 | 2% | 17 | 5%
CC1(C)CC(=O)C2=C(C1)OC1=C(C(=O)CC(C)(C)C1)C2(C)C | 5% | u | -2 | 3% | -12 | 0%
CCCCCC/C=C/c1ccc(C2C3C=CCC(C)C3C(=O)N2Cc2ccccc2)c(F)c1 (stereo not given) | x | x | -6 | x | 7 | x
OC1CCC(NC(=S)Nc2ccc(SC(F)F)cc2)CC1 (stereo not given) | x | 26% | 36* | -17% | 75* | 142%
Nc1ccc(C23CC4CC(CC(C4)C2)C3)cc1 | x | 100% | 8 | -5% | -1 | 37%
COc1ccc(C2/C=C\CN(CC(C)(C)C)CC(=O)N2Cc2ccc(F)cc2)cc1 (stereo not given) | 13% | u | -2 | 32µM* | -9 | u
CCc1ccc(NC(=S)N2CCNC(=O)C2CC(=O)OC)cc1 (stereo not given) | x | 0% | -3 | 8% | -21 | -5%
O=C(Nc1ccccc1)NC1CCS(=O)(=O)C1 (stereo not given) | -2%[9.22 µM] | 9.3µM* | -3 | -4% | 1 | 10%
FC(F)(F)c1cccc(N2CCN(C(=S)NC3CCCCC3)CC2)c1 | 6% | 0% | 1 | -6% | -10 | -3%
Cc1ccccc1C(=O)N1CCC(C(=O)Nc2ccc3c(c2)OCO3)CC1 | 7% | -13% | -2 | 8% | -2 | 32%
COC(=O)c1ccc(-c2nc(-c3cccs3)no2)cc1 | -2% | -18% | 40* | 6% | 65* | x
CN1CCCN(Cc2nc(-c3ccc(Cl)cc3)no2)CC1 | 3% | u | 29* | 18µM* | 35 | 27%
COc1ccc(N2CCN(C(=O)CCCC3=NS(=O)(=O)c4ccccc4N3)CC2)cc1 | -1% | u | 1 | -21% | 24 | u
Cc1ccc(S(=O)(=O)CC(c2ccccc2)N2CCCCC2)cc1 (stereo not given) | -5% | 10µM* | -5 | 0% | 33 | -6%
O=C(Nc1cccc(C(F)(F)F)c1)Nc1ccc(N2CCCC2)c(S(=O)(=O)Nc2ccccc2Cl)c1 | u | u | 1 | -12% | 9 | u
CCOC(=O)c1cc(OC(=O)c2cccs2)n(-c2ccccc2)n1 | -38% | -23% | 0 | 40µM* | 1 | 5%
CCOC(=O)C1CCCN(S(=O)(=O)c2cc(-c3onc(C)c3C)ccc2OC)C1 (stereo not given) | x | x | x | 8% | x | x
CCOc1ccc2nc(N(Cc3ccccc3)C(=O)CCNC(C)=O)sc2c1 | -11% | u | 30* | -16% | 51* | -28%
COc1cccc(NC(=O)N2CCCc3ccccc32)c1 | 3% | -11% | 47* | x | 73* | 33%
CCOC(=O)C(C)(C)n1nnc(-c2ccc([N+](=O)[O-])cc2)n1 | 3% | 23% | -2 | 13% | -4 | 22%
COc1ccc(C(C)=O)cc1COC(=O)c1ccc2c(c1)OCO2 | 3% | u | 1 | u | 55 | 7%
COc1cccc(NC(=O)/C=C/c2ccc(S(=O)(=O)N3CCOCC3)cc2)c1 | x | 10µM* | x | 1% | x | u
COC(=O)C1=CN(Cc2ccc(C)cc2)C=C(C(=O)OC)C1c1cc(OC)c(OC)c(OC)c1 | 25% | u | 0 | 2% | -8 | 1.5µM*
CC(=O)c1sc(N)c(C(=O)OC(C)C)c1C | -15% | 130% | 19* | 0% | 24 | 66%
Cc1cc([N+](=O)[O-])cc(/C=N/n2c(C)nc3ccccc3c2=O)c1O | -95% | -29% | 1 | -6% | 12 | u
Cc1ccc(S(=O)(=O)N2CCN(c3nc4ccccc4nc3-n3nc(C)cc3C)CC2)cc1 | -68% | 17% | 8 | 1% | -22 | 10µM*
Cc1ccc(N/N=C/c2ccncc2)cc1 | -57% | u | 42* | 50µM* | 87* | u
O=C1NC(=O)C(=Cc2ccc(N3CCN(C(=O)c4ccccc4)CC3)c([N+](=O)[O-])c2)C(=O)N1 | x | u | -5 | 11µM* | -9 | 4%
Cc1ccc2cccc(Oc3ncnc4scc(-c5ccccc5)c34)c2n1 | 4% | u | -3 | 7% | -10 | 10µM*
O=C1c2ccccc2-c2ccc(N(Cc3ccc(Br)cc3)Cc3ccc(Br)cc3)cc21 | -13% | x | x | x | x | x
